How the values were obtained:
Assay in all cases: DAPPL (digital affinity profiling via proximity ligation, sequencing); 10 mM Tris-HCl pH 7.5, 50 mM NaCl, 1 mM DTT, 4% glycerol, room temperature, 30 min; GST-TFs on glutathione beads, 16-mer random dsDNA library, 0.1% formaldehyde crosslink after washing; high values mean tight binding
FEV = biological target: T1, FEV (Homo sapiens, UniProt Q99581 1-238); settings: protein: recombinant; tags: N-terminal GST; dsDNA, one strand shown
T1 sequence: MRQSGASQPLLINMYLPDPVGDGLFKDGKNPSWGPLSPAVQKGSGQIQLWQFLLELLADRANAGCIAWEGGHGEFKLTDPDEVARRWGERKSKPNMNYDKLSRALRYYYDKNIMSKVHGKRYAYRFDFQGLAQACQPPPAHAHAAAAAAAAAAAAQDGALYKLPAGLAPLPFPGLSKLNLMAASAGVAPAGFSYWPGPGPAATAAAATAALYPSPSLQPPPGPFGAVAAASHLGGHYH
How it was run: (§1)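 A tag-only sample was pooled with DNA-barcoded human transcription factors that had been expressed in yeast as GST fusions and captured on glutathione beads. The pools were incubated for 30 min at room temperature with 200 nmole of a random double-stranded 16-mer DNA library in Tris/NaCl/DTT/glycerol buffer, then washed, crosslinked with 0.1% formaldehyde, proximity-ligated (BsaI/T4 ligase, 1 h, 37 °C), PCR-amplified and sequenced on an Illumina NextSeq500. Binding signal is each hexamer's read frequency for a factor divided by its frequency for the tag-only sample.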

ETV5 = ETV5 (Homo sapiens, UniProt P41161 1-510); settings: protein: recombinant; tags: N-terminal GST; dsDNA, one strand shown
Sequence of ETV5 (P41161 whole entry): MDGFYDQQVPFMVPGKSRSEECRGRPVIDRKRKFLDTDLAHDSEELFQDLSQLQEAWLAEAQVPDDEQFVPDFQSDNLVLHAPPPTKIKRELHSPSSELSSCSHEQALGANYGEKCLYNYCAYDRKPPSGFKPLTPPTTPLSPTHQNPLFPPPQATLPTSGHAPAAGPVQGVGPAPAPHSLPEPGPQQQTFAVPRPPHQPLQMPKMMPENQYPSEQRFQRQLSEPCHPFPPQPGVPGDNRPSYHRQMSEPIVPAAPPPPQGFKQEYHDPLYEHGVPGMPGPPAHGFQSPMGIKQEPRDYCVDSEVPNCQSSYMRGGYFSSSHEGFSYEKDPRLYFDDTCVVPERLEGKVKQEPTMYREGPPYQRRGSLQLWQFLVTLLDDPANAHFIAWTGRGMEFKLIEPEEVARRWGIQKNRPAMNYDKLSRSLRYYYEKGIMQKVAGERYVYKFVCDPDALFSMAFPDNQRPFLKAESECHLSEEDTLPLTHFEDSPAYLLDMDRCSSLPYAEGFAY
How it was run: as §1

HSF1 = HSF1 (Homo sapiens, UniProt Q00613 1-529); settings: protein: recombinant; tags: N-terminal GST; chain copies: 3; dsDNA, one strand shown
Sequence of HSF1 (Q00613 whole entry): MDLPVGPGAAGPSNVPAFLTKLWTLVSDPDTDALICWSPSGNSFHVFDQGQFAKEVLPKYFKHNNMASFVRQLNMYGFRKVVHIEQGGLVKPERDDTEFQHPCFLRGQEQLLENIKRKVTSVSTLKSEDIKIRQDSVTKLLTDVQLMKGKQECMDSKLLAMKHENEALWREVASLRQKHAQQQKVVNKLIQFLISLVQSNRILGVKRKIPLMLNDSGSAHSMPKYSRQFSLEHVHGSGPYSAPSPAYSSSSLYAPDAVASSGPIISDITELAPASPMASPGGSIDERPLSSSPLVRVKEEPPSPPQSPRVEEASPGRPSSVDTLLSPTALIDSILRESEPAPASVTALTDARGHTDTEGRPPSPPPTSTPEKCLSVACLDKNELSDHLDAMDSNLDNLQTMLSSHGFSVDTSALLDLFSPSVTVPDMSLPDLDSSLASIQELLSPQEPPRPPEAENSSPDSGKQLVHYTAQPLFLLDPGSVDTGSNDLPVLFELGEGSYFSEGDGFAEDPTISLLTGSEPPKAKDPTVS
How it was run: as §1

SPIC = biological target: T2, SPIC (Homo sapiens, UniProt Q8N5J4 1-248); settings: protein: recombinant; tags: N-terminal GST; dsDNA, one strand shown
T2 sequence: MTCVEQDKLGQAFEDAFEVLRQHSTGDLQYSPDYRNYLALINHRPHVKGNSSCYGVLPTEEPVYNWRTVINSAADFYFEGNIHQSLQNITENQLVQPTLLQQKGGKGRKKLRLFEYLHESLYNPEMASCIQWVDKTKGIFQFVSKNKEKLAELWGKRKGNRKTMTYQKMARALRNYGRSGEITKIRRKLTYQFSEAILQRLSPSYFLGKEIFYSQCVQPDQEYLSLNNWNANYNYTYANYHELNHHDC
How it was run: as §1

ELF4 = ELF4 (Homo sapiens, UniProt Q99607 1-663); settings: protein: recombinant; tags: N-terminal GST; dsDNA, one strand shown
Sequence of ELF4 (Q99607 whole entry): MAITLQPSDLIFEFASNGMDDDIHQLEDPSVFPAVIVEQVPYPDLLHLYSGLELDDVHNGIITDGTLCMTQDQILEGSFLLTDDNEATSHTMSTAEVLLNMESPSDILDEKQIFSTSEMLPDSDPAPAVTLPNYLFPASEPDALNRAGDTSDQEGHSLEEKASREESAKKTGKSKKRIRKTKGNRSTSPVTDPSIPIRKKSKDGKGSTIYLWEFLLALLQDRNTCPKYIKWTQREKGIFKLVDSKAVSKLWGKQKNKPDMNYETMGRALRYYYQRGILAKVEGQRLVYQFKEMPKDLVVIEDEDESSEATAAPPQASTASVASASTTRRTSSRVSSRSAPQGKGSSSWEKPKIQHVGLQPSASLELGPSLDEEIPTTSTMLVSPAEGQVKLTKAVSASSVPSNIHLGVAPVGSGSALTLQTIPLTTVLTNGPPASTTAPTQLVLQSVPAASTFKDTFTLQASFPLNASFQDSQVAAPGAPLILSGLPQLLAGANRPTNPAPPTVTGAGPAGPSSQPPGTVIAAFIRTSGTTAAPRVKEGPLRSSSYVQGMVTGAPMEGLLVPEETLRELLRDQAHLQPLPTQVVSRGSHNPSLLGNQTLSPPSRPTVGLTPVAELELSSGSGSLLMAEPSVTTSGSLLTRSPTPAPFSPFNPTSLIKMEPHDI
How it was run: as §1

ELK4 = biological target: T3, ELK4 (Homo sapiens, UniProt P28324-2 1-405); settings: protein: recombinant; tags: N-terminal GST; dsDNA, one strand shown
T3 sequence: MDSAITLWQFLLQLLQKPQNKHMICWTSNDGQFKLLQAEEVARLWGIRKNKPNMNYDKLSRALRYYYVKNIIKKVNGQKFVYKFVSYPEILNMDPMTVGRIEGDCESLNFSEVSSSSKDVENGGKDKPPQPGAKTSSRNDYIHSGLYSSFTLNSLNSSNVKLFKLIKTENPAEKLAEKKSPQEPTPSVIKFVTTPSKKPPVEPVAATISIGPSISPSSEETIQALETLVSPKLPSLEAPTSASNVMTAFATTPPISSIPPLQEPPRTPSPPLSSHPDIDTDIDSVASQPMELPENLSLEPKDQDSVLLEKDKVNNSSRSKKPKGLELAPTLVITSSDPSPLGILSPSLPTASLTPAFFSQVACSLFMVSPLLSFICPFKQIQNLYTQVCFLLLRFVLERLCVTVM
How it was run: as §1

ETV2 = biological target: T4, ETV2 (Homo sapiens, UniProt O00321 1-342); settings: protein: recombinant; tags: N-terminal GST; dsDNA, one strand shown
T4 sequence: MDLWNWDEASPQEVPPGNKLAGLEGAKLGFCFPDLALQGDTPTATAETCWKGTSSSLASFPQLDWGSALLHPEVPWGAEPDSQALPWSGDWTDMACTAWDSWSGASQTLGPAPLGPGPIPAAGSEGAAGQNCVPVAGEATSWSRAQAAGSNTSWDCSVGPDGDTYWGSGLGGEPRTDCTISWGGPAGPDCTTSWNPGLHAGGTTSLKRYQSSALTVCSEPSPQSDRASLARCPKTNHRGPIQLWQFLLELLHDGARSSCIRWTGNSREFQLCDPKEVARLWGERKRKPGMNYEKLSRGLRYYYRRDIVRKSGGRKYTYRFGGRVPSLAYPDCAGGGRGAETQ
How it was run: as §1

ELF3 = biological target: T5, ELF3 (Homo sapiens, UniProt P78545 1-371); settings: protein: recombinant; tags: N-terminal GST; dsDNA, one strand shown
T5 sequence: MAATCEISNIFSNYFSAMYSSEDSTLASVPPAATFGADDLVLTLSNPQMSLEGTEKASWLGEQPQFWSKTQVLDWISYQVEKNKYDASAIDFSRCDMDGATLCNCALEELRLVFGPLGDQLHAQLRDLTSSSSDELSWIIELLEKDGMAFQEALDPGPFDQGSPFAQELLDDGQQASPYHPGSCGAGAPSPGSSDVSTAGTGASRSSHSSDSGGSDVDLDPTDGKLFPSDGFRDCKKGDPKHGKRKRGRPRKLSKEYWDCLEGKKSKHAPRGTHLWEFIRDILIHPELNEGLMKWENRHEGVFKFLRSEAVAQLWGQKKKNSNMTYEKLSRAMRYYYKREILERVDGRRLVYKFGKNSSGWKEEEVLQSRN
How it was run: as §1

CRX = CRX (Homo sapiens, UniProt O43186 1-299); settings: protein: recombinant; tags: N-terminal GST; dsDNA, one strand shown
Sequence of CRX (O43186 whole entry): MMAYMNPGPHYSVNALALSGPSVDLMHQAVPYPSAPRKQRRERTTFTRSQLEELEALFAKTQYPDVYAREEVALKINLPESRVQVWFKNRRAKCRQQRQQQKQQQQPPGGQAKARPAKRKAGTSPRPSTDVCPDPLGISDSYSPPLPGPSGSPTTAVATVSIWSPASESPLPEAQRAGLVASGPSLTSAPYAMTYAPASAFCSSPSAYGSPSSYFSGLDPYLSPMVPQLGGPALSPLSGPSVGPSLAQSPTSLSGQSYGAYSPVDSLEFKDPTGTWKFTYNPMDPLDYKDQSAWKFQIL
How it was run: as §1

ETV1 = ETV1 (Homo sapiens, UniProt P50549 1-477); settings: protein: recombinant; tags: N-terminal GST; dsDNA, one strand shown
Sequence of ETV1 (P50549 whole entry): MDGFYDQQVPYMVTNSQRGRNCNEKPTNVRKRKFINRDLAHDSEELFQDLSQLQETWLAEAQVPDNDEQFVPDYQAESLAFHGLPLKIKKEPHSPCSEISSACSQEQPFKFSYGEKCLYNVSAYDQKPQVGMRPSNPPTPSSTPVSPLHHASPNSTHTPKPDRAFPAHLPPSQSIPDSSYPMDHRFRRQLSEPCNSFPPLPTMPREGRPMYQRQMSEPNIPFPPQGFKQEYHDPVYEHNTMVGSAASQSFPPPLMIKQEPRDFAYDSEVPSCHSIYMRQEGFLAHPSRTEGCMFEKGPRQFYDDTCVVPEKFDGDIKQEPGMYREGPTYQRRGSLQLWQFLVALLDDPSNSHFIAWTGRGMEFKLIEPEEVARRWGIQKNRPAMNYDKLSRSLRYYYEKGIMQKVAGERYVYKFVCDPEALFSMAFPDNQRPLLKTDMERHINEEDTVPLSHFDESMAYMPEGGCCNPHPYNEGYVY
How it was run: as §1

ERF = biological target: T6, ERF (Homo sapiens, UniProt P50548 1-548); settings: protein: recombinant; tags: N-terminal GST; dsDNA, one strand shown
T6 sequence: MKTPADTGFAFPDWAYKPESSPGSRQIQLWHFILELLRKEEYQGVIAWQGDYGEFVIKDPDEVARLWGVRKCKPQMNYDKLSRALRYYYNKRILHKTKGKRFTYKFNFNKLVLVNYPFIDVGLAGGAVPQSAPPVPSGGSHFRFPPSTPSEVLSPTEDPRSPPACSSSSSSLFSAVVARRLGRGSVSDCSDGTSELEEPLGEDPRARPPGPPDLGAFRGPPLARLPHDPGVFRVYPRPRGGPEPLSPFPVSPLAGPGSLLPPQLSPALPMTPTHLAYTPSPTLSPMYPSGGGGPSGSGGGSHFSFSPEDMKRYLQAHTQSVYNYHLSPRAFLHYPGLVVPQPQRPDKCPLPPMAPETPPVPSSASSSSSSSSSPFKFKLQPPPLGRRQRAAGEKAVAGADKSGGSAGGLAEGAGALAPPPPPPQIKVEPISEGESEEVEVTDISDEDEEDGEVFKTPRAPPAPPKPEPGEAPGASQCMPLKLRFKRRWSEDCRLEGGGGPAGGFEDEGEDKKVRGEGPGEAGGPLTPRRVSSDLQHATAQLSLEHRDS
How it was run: as §1

ETV3L = biological target: T7, ETV3L (Homo sapiens, UniProt Q6ZN32 1-361); settings: protein: recombinant; tags: N-terminal GST; dsDNA, one strand shown
T7 sequence: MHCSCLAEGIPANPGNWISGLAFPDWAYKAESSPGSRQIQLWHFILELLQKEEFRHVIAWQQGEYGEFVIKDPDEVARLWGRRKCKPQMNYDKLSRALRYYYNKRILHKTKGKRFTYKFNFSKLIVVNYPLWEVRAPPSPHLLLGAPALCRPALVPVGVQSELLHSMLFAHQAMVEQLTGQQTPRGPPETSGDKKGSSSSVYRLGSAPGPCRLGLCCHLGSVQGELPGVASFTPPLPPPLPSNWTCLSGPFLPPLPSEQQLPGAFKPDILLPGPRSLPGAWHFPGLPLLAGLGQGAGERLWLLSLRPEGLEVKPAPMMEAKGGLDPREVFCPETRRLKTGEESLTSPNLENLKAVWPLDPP
How it was run: as §1

ETS2 = biological target: T8, ETS2 (Homo sapiens, UniProt P15036 1-469); settings: protein: recombinant; tags: N-terminal GST; dsDNA, one strand shown
T8 sequence: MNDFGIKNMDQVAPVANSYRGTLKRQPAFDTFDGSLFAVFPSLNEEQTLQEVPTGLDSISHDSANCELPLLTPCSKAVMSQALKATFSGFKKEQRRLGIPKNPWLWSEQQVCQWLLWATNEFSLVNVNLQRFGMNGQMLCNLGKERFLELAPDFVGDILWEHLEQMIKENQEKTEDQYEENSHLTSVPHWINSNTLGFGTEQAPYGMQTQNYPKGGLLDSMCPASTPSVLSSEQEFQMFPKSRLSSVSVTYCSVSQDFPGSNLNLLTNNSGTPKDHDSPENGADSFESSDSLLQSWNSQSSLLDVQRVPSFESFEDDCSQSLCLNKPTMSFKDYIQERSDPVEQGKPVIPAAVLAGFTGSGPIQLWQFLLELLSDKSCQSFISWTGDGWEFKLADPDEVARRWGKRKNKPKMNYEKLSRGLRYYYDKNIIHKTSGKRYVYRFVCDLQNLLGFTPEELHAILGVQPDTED
How it was run: as §1

SPDEF = biological target: T9, SPDEF (Homo sapiens, UniProt O95238 1-335); settings: protein: recombinant; tags: N-terminal GST; dsDNA, one strand shown
T9 sequence: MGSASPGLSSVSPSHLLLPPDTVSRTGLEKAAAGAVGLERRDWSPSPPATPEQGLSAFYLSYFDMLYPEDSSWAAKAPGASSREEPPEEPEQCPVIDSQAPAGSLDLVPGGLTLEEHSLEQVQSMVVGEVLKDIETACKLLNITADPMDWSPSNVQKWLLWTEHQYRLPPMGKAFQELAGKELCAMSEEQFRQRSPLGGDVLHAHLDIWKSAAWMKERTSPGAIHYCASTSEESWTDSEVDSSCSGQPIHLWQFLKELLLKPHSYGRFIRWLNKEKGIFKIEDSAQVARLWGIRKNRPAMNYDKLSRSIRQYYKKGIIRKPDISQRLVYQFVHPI
How it was run: as §1

ETV7 = biological target: T10, ETV7 (Homo sapiens, UniProt Q9Y603 1-341); settings: protein: recombinant; tags: N-terminal GST; dsDNA, one strand shown
T10 sequence: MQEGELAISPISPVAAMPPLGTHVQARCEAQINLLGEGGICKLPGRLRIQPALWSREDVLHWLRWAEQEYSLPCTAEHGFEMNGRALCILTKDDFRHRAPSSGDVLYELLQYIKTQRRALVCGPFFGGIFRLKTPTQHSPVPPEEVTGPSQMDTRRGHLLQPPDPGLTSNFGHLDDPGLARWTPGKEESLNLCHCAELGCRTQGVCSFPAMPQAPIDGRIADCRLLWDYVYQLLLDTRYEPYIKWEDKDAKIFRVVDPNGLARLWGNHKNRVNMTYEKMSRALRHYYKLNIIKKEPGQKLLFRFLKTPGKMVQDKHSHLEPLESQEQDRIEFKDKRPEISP
How it was run: as §1

ELF5 = biological target: T11, ELF5 (Homo sapiens, UniProt Q9UKW6-2 1-255); settings: protein: recombinant; tags: N-terminal GST; dsDNA, one strand shown
T11 sequence: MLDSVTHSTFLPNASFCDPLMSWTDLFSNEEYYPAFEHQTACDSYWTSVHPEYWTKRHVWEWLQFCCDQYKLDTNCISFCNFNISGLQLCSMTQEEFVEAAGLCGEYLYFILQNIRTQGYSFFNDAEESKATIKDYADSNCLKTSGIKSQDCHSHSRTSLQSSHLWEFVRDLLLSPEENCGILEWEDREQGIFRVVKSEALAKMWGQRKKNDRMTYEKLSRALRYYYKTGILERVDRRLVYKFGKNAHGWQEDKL
How it was run: as §1

ETV3 = biological target: T12, ETV3 (Homo sapiens, UniProt P41162-2 1-143); settings: protein: recombinant; tags: N-terminal GST; dsDNA, one strand shown
T12 sequence: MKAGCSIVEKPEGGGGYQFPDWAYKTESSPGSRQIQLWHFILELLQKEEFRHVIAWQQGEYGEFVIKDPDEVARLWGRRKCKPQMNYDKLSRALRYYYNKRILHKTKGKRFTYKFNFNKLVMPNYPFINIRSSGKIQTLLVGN
How it was run: as §1

ETV6 = ETV6 (Homo sapiens, UniProt P41212 1-452); settings: protein: recombinant; tags: N-terminal GST; dsDNA, one strand shown
Sequence of ETV6 (P41212 whole entry): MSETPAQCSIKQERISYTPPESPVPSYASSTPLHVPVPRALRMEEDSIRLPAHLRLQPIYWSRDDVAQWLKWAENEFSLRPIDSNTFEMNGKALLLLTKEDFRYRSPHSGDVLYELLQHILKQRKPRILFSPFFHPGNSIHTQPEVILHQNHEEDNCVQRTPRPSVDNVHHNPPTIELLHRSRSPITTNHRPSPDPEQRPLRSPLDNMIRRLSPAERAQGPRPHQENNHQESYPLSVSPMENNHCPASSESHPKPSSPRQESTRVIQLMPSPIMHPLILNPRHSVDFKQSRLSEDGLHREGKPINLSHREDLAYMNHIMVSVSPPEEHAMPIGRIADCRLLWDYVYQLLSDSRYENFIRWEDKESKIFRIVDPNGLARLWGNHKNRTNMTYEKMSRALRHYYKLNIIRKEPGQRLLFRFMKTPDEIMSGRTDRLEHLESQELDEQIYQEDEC
How it was run: as §1

CTCACT
binding signal (FEV): 1.63 fold enrichment (6-mer frequency, TF over GST control) | binding signal (ETV5): 1.4 fold enrichment (6-mer frequency, TF over GST control) | binding signal (HSF1): 1.36 fold enrichment (6-mer frequency, TF over GST control) | binding signal (SPIC): 1.57 fold enrichment (6-mer frequency, TF over GST control) | binding signal (ELF4): 1.53 fold enrichment (6-mer frequency, TF over GST control) | binding signal (ELK4): 1.38 fold enrichment (6-mer frequency, TF over GST control) | binding signal (ETV2): 1.51 fold enrichment (6-mer frequency, TF over GST control) | binding signal (ELF3): 1.63 fold enrichment (6-mer frequency, TF over GST control) | binding signal (CRX): 1.27 fold enrichment (6-mer frequency, TF over GST control) | binding signal (ETV1): 1.49 fold enrichment (6-mer frequency, TF over GST control) | binding signal (ERF): 1.45 fold enrichment (6-mer frequency, TF over GST control) | binding signal (ETV3L): 1.52 fold enrichment (6-mer frequency, TF over GST control) | binding signal (ETS2): 1.6 fold enrichment (6-mer frequency, TF over GST control) | binding signal (SPDEF): 1.44 fold enrichment (6-mer frequency, TF over GST control) | binding signal (ETV7): 1.56 fold enrichment (6-mer frequency, TF over GST control) | binding signal (ELF5): 1.54 fold enrichment (6-mer frequency, TF over GST control) | binding signal (ETV3): 1.5 fold enrichment (6-mer frequency, TF over GST control) | binding signal (ETV6): 1.6 fold enrichment (6-mer frequency, TF over GST control)

Source: PMC7862700, “An all-to-all approach to the identification of sequence-specific readers for epigenetic DNA modifications on cytosine”
